Laboratory results as given in PubChem BioAssay (NCI).
The panel holds about 83,000 compounds, 20% with a hit somewhere; the sample as a whole holds those more often.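 Note: values are percent growth. 100 is the growth of untreated cells, values between 100 and 0 indicate rising inhibition; between -100 and 0 indicates cell death.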 Activity calls are given as the source filed them. How the source made its calls: active means growth percent below 10; inactive means the rest.

What was measured:
Test in all cases: NCI-60 one-dose screen, 48 h (100 = growth as untreated, 0 = no growth, -100 = all killed)
DU-145 prostate = conditions: 10 µM unless noted
K-562 leukemia = conditions: 10 µM unless noted
MALME-3M melanoma = conditions: 10 µM unless noted
MDA-MB-231 breast = conditions: 10 µM unless noted
RXF 393 renal = conditions: 10 µM unless noted
SF-268 CNS = conditions: 10 µM unless noted
SF-295 CNS = conditions: 10 µM unless noted
SF-539 CNS = conditions: 10 µM unless noted
UACC-257 melanoma = conditions: 10 µM
M14 melanoma = conditions: 10 µM unless noted
HT29 colon = conditions: 10 µM unless noted
SNB-75 CNS = conditions: 10 µM unless noted
SNB-19 CNS = conditions: 10 µM unless noted
U251 CNS = conditions: 10 µM unless noted
PC-3 prostate = conditions: 10 µM unless noted
SK-MEL-5 melanoma = conditions: 10 µM unless noted
UACC-62 melanoma = conditions: 10 µM unless noted
LOX IMVI melanoma = conditions: 10 µM unless noted
SK-MEL-28 melanoma = conditions: 10 µM unless noted
HCT-15 colon = conditions: 10 µM unless noted

Measured: growth

COc1ccccc1/C=C/C=N/NC1=NC2C(S1)N(C)C(=O)N2c1ccccc1 (stereo not given)
inactive: K-562 leukemia 14.3% | MALME-3M melanoma 45.7% | MDA-MB-231 breast 18.8% | SF-268 CNS 44.4% | UACC-257 melanoma 79.8% | HT29 colon 15.9% | SNB-75 CNS 18.3% | SNB-19 CNS 22.7% | U251 CNS 23.5% | PC-3 prostate 26.9% | UACC-62 melanoma 33% | SK-MEL-28 melanoma 60.3%
active: DU-145 prostate 8.54% | RXF 393 renal 1.56% | SF-295 CNS 9.01% | SF-539 CNS -15.5% | M14 melanoma -12.1% | SK-MEL-5 melanoma -12.6% | LOX IMVI melanoma -0.484%

O=C(Nc1cc(F)cc2cccnc12)c1cnc(N2CCOCC2)cn1
inactive: DU-145 prostate 68.5% | K-562 leukemia 22.7% | MALME-3M melanoma 53.6% | MDA-MB-231 breast 54.7% | RXF 393 renal 59.8% | SF-268 CNS 94.3% | SF-295 CNS 97.4% | SF-539 CNS 87.6% | UACC-257 melanoma 30.6% | M14 melanoma 70.6% | HT29 colon 30.1% | SNB-19 CNS 88.6% | U251 CNS 94.6% | PC-3 prostate 62.9% | SK-MEL-5 melanoma 83.5% | UACC-62 melanoma 84.9% | LOX IMVI melanoma 19.4% | SK-MEL-28 melanoma 77.4%

CNC(=O)c1cc(N2CCc3cc(NC(=O)Nc4ccc(Cl)c(Cl)c4)ccc32)ccn1
inactive: DU-145 prostate 97.1% | K-562 leukemia 78.2% | MALME-3M melanoma 68.3% | MDA-MB-231 breast 90.9% | SF-268 CNS 104% | SF-295 CNS 71.9% | SF-539 CNS 55.7% | UACC-257 melanoma 79.8% | HCT-15 colon 63% | HT29 colon 82.1% | SNB-75 CNS 87.9% | SNB-19 CNS 81.4% | U251 CNS 70% | PC-3 prostate 65.2% | SK-MEL-5 melanoma 74.5% | UACC-62 melanoma 78.9% | LOX IMVI melanoma 86.9%
active: RXF 393 renal -2.71%

O=C(Nc1cc(Cl)cc(Cl)c1)Nc1ccc2oc(=O)ccc2c1
active: MALME-3M melanoma 0.228% | SF-295 CNS 3.51% | U251 CNS 6.21% | PC-3 prostate 1.84% | UACC-62 melanoma 2.84% | SK-MEL-28 melanoma 9.09%
inactive: DU-145 prostate 17% | K-562 leukemia 15.4% | MDA-MB-231 breast 24.6% | RXF 393 renal 47.7% | SF-268 CNS 24.8% | SF-539 CNS 22.5% | UACC-257 melanoma 23.4% | M14 melanoma 32.5% | HT29 colon 16.2% | SNB-75 CNS 39.3% | SNB-19 CNS 13.3% | SK-MEL-5 melanoma 29.6% | LOX IMVI melanoma 14.8%

CN(c1ccc(F)cc1)S(=O)(=O)c1ccc(-c2cnc(C3CC3)o2)cc1
active: RXF 393 renal -8.88% | SF-295 CNS -12.9% | SF-539 CNS 4.96%
inactive: DU-145 prostate 23.5% | K-562 leukemia 10.3% | MALME-3M melanoma 65.3% | MDA-MB-231 breast 28.4% | SF-268 CNS 64.2% | UACC-257 melanoma 70.9% | M14 melanoma 14.6% | HT29 colon 13.9% | SNB-19 CNS 36.9% | U251 CNS 23.3% | PC-3 prostate 17.8% | SK-MEL-5 melanoma 26.8% | UACC-62 melanoma 30.5% | SK-MEL-28 melanoma 56.7%

Cc1cc(NS(=O)(=O)c2ccc(-c3cnc(C4CC4)o3)cc2)ccc1I
inactive: DU-145 prostate 26% | K-562 leukemia 11.6% | MALME-3M melanoma 48.8% | MDA-MB-231 breast 40.9% | RXF 393 renal 10.8% | SF-268 CNS 65.1% | SF-539 CNS 11.5% | UACC-257 melanoma 66.8% | M14 melanoma 24.6% | HT29 colon 14.2% | SNB-19 CNS 40.1% | U251 CNS 30.1% | PC-3 prostate 22.7% | SK-MEL-5 melanoma 31.5% | UACC-62 melanoma 30.3% | SK-MEL-28 melanoma 62%
active: SF-295 CNS -2.36%

CCN1C/C(=N\S(=O)(=O)c2ccccc2)N(CC)C1=S
inactive: DU-145 prostate 117% | K-562 leukemia 98.8% | MALME-3M melanoma 100% | MDA-MB-231 breast 104% | RXF 393 renal 117% | SF-268 CNS 104% | SF-295 CNS 103% | SF-539 CNS 102% | UACC-257 melanoma 97.6% | M14 melanoma 99% | HT29 colon 108% | SNB-75 CNS 91.3% | SNB-19 CNS 98.2% | U251 CNS 97.4% | PC-3 prostate 110% | SK-MEL-5 melanoma 102% | UACC-62 melanoma 95.2% | LOX IMVI melanoma 99.3% | SK-MEL-28 melanoma 104%

O=C1CSC(=O)N1Cc1cc2ccccc2nc1Cl
inactive: DU-145 prostate 104% | K-562 leukemia 99.8% | MALME-3M melanoma 94.2% | MDA-MB-231 breast 103% | RXF 393 renal 96% | SF-268 CNS 99.1% | SF-295 CNS 101% | SF-539 CNS 108% | UACC-257 melanoma 103% | M14 melanoma 103% | HT29 colon 107% | SNB-75 CNS 84.7% | SNB-19 CNS 99.8% | U251 CNS 97.6% | PC-3 prostate 96.8% | SK-MEL-5 melanoma 99.7% | UACC-62 melanoma 93.9% | LOX IMVI melanoma 97.4% | SK-MEL-28 melanoma 109%

O=C(CSc1ccc(-c2nc3ccccc3[nH]2)cn1)N1CCN(c2ccccc2F)CC1
inactive: DU-145 prostate 90.7% | K-562 leukemia 41.9% | MALME-3M melanoma 90.8% | MDA-MB-231 breast 100% | RXF 393 renal 90.7% | SF-268 CNS 87.7% | SF-295 CNS 61.4% | SF-539 CNS 92.1% | UACC-257 melanoma 56.2% | M14 melanoma 59.8% | HCT-15 colon 72.4% | HT29 colon 94.1% | SNB-19 CNS 89.8% | U251 CNS 90.5% | UACC-62 melanoma 52.4% | LOX IMVI melanoma 85.3% | SK-MEL-28 melanoma 87.8%
active: SK-MEL-5 melanoma -32.7%

CCOC(=O)c1c(NC(=O)c2ccc(C(C)(C)C)cc2)sc2cc(OCCN3CCCCC3)ccc12
active: LOX IMVI melanoma -74.4%
inactive: DU-145 prostate 71.5% | K-562 leukemia 16% | MALME-3M melanoma 97% | MDA-MB-231 breast 70.1% | RXF 393 renal 68.1% | SF-268 CNS 90.6% | SF-295 CNS 99.7% | SF-539 CNS 82.1% | UACC-257 melanoma 100% | M14 melanoma 89.3% | HT29 colon 24.3% | SNB-75 CNS 94.7% | SNB-19 CNS 55.6% | U251 CNS 45.3% | SK-MEL-5 melanoma 96.9%

O=C(NNc1nc2cc(F)c(F)cc2n2cccc12)c1ncccn1
inactive: DU-145 prostate 26.8% | K-562 leukemia 20.8% | MALME-3M melanoma 32.7% | MDA-MB-231 breast 42.1% | RXF 393 renal 48.8% | SF-268 CNS 17.3% | SF-295 CNS 14.7% | SF-539 CNS 10.9% | UACC-257 melanoma 14.5% | HT29 colon 34.3% | SNB-19 CNS 25.8% | U251 CNS 18.3% | PC-3 prostate 32.4% | UACC-62 melanoma 18.3% | LOX IMVI melanoma 16.1% | SK-MEL-28 melanoma 25.7%
active: M14 melanoma 1.46% | SNB-75 CNS -1.51% | SK-MEL-5 melanoma -70.7%

COc1cc2cc(Oc3ccc(NC(=O)Nc4cccc(C(F)(F)F)c4)cc3)c(C)nc2cc1OCCN(C)C
active: K-562 leukemia 10% | LOX IMVI melanoma -74.9%
inactive: DU-145 prostate 92.5% | MALME-3M melanoma 84.7% | MDA-MB-231 breast 98.1% | RXF 393 renal 75.9% | SF-268 CNS 107% | SF-295 CNS 81.1% | SF-539 CNS 92% | UACC-257 melanoma 100% | M14 melanoma 107% | HCT-15 colon 25% | HT29 colon 60.1% | SNB-19 CNS 99% | U251 CNS 84.8% | SK-MEL-5 melanoma 81.2% | UACC-62 melanoma 100% | SK-MEL-28 melanoma 91.6%

O=C(Nc1ccc(-c2nc(-c3cccc(O)c3)c(-c3ccnc(Br)c3)[nH]2)cc1)c1ccccc1
inactive: DU-145 prostate 35.5% | MALME-3M melanoma 16.9% | MDA-MB-231 breast 30.2% | SF-268 CNS 29.2% | SF-539 CNS 16.6% | UACC-257 melanoma 45.8% | M14 melanoma 22.6% | HT29 colon 12.2% | SNB-19 CNS 23.3% | U251 CNS 20.8% | UACC-62 melanoma 22.1%
active: K-562 leukemia 1.18% | RXF 393 renal -37.1% | SF-295 CNS -56.4% | SNB-75 CNS -2.13% | PC-3 prostate 6.14% | SK-MEL-5 melanoma -67% | LOX IMVI melanoma 3.27%

O=C1Nc2ccc(Cl)cc2/C1=C/c1ccc(OCc2ccc(F)cc2)cc1
inactive: DU-145 prostate 95.9% | K-562 leukemia 78.4% | MALME-3M melanoma 102% | MDA-MB-231 breast 95.2% | RXF 393 renal 95.5% | SF-268 CNS 92.7% | SF-295 CNS 99% | SF-539 CNS 96% | UACC-257 melanoma 96.6% | M14 melanoma 98.1% | HT29 colon 99.4% | SNB-75 CNS 89.7% | SNB-19 CNS 99.1% | U251 CNS 95.4% | PC-3 prostate 93.6% | SK-MEL-5 melanoma 105% | UACC-62 melanoma 90.8% | LOX IMVI melanoma 92.8%

O=S(=O)(NC1CC2CCC1C2)c1ccc2c(c1)C(=NO)c1cc(S(=O)(=O)NC3CC4CCC3C4)ccc1-2 (stereo not given)
active: DU-145 prostate 4.92% | MALME-3M melanoma -78.9% | MDA-MB-231 breast -21.9% | RXF 393 renal -9.66% | SF-268 CNS 8.95% | SF-539 CNS -35% | U251 CNS -64.2% | LOX IMVI melanoma -90.5%
inactive: K-562 leukemia 11.9% | SF-295 CNS 62.9% | UACC-257 melanoma 105% | M14 melanoma 24.9% | HT29 colon 22.3% | SNB-75 CNS 37.2% | SNB-19 CNS 63.3% | PC-3 prostate 59.2% | SK-MEL-5 melanoma 93% | UACC-62 melanoma 71% | SK-MEL-28 melanoma 92.3%

O=C(/C=C/c1cn(-c2ccccc2)nc1-c1ccc(Cl)cc1)c1cc2ccccc2oc1=O
inactive: DU-145 prostate 63.7% | K-562 leukemia 58.4% | MALME-3M melanoma 66% | MDA-MB-231 breast 55% | RXF 393 renal 95.7% | SF-268 CNS 90.8% | SF-295 CNS 48% | SF-539 CNS 68.4% | UACC-257 melanoma 93.5% | M14 melanoma 72.8% | HCT-15 colon 58.9% | HT29 colon 62.1% | SNB-19 CNS 54.3% | U251 CNS 35.1% | PC-3 prostate 53.3% | SK-MEL-5 melanoma 72% | LOX IMVI melanoma 37.3% | SK-MEL-28 melanoma 93%
